Source: PubChem BioAssay
KB-V1 MDR tox: kills drug-selected multidrug resistant KB-V1 cells | Potency, µM (highest dose often 46.1 µM), most hits filed as cytotoxic | KB-V1 MDR cells viability, CellTiter-Glo, 72 h | 3.4% of 400,000 active; further: nearly all actives have a fitted effect of over 60% in size
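Cytotoxicity via CellTiter-Glo luminescence after 72 h compound exposure at 37 degrees C. Cells: drug-selected KB-V1 line, DMEM phenol-red free plus 10% FBS. Compounds tested at multiple concentrations; normalized data fitted to concentration-effect curves.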
HT1080-NT tox: kills 2HG-producing HT-1080-NT fibrosarcoma cells. HT-1080-NT fibrosarcoma viability, CellTiter-Glo ATP luminescence, 48 h. Potency, µM (top dose mostly 46.1 µM), actives largely listed as cytotoxic. 1.6% of 360,000 active;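 further: NT is the 2HG producing partner of a matched IDH1 knockdown line; nearly all actives have a fitted effect of over 55% in size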
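750 cells/well, RPMI + 5% FBS; 2 h settle, compound pin-transfer, 48 h at 37 degrees C. CellTiter-Glo 10 min RT, luminescence. Normalized to DMSO and media-only wells.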
MCF10A rereplic: inducers of DNA re-replication in MCF 10A breast cells. MCF 10A DNA re-replication, Hoechst nuclear intensity, 48 h. Potency, µM (highest dose often 46.1 µM), actives largely listed as activators. 2.9% of 350,000 active. AID 624296; further: nearly all actives have a fitted effect of over 50% in size
KB-3-1 cytotox: kills parental KB-3-1 adenocarcinoma cells. KB-3-1 viability, CellTiter-Glo ATP luminescence, 72 h. AID 1347075. 1.4% of 400,000 active. Potency, µM (highest dose often 46.1 µM), hits mostly cytotoxic; further: nearly all actives have a fitted effect of over 60% in size
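Parental KB-3-1 viability, qHTS format: 72 h compound exposure, 37 °C; CellTiter-Glo; media-only wells and DMSO plates as controls; concentration-effect fits on corrected data.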
SW480 rerep: inducers of DNA re-replication in SW480 colon cancer cells | Potency, µM (doses to about 46.1 µM), hits mostly activators | SW480 DNA re-replication, Hoechst DNA content imaging, 48 h | 1.8% of 340,000 active | AID 624297; further: nearly all actives have a fitted effect of over 55% in size
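First, 250 cells per well were seeded. Next, compound or vehicle (23 nL) was pinned in, plates sat 48 hr at 37 C. Finally Hoechst was added for 40 min before fluorescence scanning.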
HT1080 IDH1KD tx: kills HT-1080 cells with IDH1 knockdown. 2% of 360,000 active. HT-1080 IDH1 knockdown viability, ATP luminescence, 48 h. Potency, µM (titrated, usually from 46.1 µM), usual class: cytotoxic
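Luminescent ATP read-out (CellTiter-Glo, 10 min at room temperature) after 48 h compound exposure at 37 °C gave viability of IDH1-knockdown HT-1080 cells. Activity was normalised to DMSO and cell-free wells, then fitted as concentration-response curves.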
Numbers stand for hits; – = inactive; ? = inconclusive; · = no result given; [ ] = another dose, or the depositor's remark. A selection: hits, their analogues and other compounds. The true share with any hit is near 7.9%. The call rests on the fitted dose curve; in most records, active means well fitted curve in the direction sought with a large enough effect; inconclusive means small, poorly fitted or top-dose-only effect, or another doubt; inactive means no such curve, though single readings can be large; an effect the other way counts as inactive or inconclusive.

SMILES | KB-V1 MDR tox | HT1080-NT tox | MCF10A rereplic | KB-3-1 cytotox | SW480 rerep | HT1080 IDH1KD tx
Cc1cccc(C2=NN(c3ccc(Br)cc3)[C@@H](C(=O)N3CCOC3=O)[C@@H]2C)c1 | – | ? | 5.2µM | – | ? | ?
CC(NC(=O)Nc1cccc([N+](=O)[O-])c1)(C(F)(F)F)C(F)(F)F | ? | ? | – | 18.4µM | – | 16.4µM
CCCc1cc(C(=O)N2CCN(S(=O)(=O)c3ccc(OC)c(OC)c3)CC2)cs1 | 5.2µM | – | ? | – | – | –
COc1ccc(S(=O)(=O)N2CCOCC2)cc1NC(=O)Cc1sc(C)nc1-c1ccc(F)cc1 | 11.6µM | – | – | ? | – | –
COc1ccc(CN2CCNC(=O)C2CC(=O)NC2CCCCCC2)cc1C (stereo not given) | – | – | – | – | – | –
O=C(Nc1ncn[nH]1)c1ccc(Cl)c(S(=O)(=O)N2CCCCCC2)c1 | 20.6µM | – | – | – | – | –
N#CCC1c2ccccc2CCN1C(=O)Nc1cccc(C(F)(F)F)c1 (stereo not given) | – | 12.6µM | – | ? | – | ?
CCOC(=O)CNC(=S)N(Cc1cccs1)C1CCCCC1 | 7.3µM | – | – | – | – | –
Cc1ccccc1C(=O)Nc1sc(C)c(C)c1C(=O)c1ccccc1 | 7.3µM | – | – | – | – | –
CCC(C)(C)NC(=O)C(c1cccnc1)N(C(=O)c1csnn1)c1ccc(C)cc1 (stereo not given) | – | – | – | – | – | –
O=C(NCc1cccc(F)c1)c1ccc(NC(=O)c2nsc3ccccc23)cc1 | – | · | · | – | · | ·
CCOCCCNC(=O)CN1C(=O)/C(=C\c2ccc(C)cc2)Sc2ccccc21 | 4.6µM | – | ? | – | – | –
CCOc1ccc(NC(=O)c2nc(S(=O)(=O)Cc3ccccc3)ncc2Cl)cc1 | – | · | · | ? | · | ·
Cc1ccnc(N2C(=O)c3cccc4c([N+](=O)[O-])ccc(c34)C2=O)c1 | – | 5µM | 4.6µM | – | 3.7µM | 2.8µM
O=S(=O)(Nc1ccccn1)c1ccc(C(F)(F)F)cc1Cl | – | – | ? | – | 20.6µM | –
Cc1ccc(NC(=S)N2CCCC2)cc1 | – | – | – | – | – | –
CC(=O)N1CCN(c2nc(-c3cccs3)nc3ccccc23)CC1 | ? | – | – | – | ? | –
Cc1ccc(NC2=C(NCCO)C(=O)c3ccccc3C2=O)cc1 | – | ? | – | ? | ? | ?
O=C(NCc1ccc(F)cc1)C(c1ccccc1)c1ccccc1 | – | – | – | – | – | –
CC(=O)N1c2c(cc(Br)cc2S(=O)(=O)NCc2cccnc2)CC1C (stereo not given) | – | – | – | – | – | –
O=C(NCc1cccc(F)c1F)C1CCC(=O)N(C2CC2)C1 (stereo not given) | ? | – | – | – | – | –
